Measured values taken from PubChem BioAssay AID1159580 (chemical genetic matrix, 2015).
The campaign covered roughly 5,500 compounds. About 2,000 (36%) were called active. About 18% were inconclusive and are not listed. Rule as the data show it: active = normalized growth mostly below about 0.91 (no sharp cut-off); inconclusive = no clear call, values can overlap the other calls; inactive = mostly above about 0.92. This is one part of the list.

Experiment: chemical genetic growth profiling, strain panel (AID 1159580);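 also: tested at 20 µM; growth read once vehicle control cultures reached saturation at 30 °C; 1 = growth at the plate median or of vehicle wells; lower values mean less growth of the strain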
Details: growth OD

Measured: normalized growth

CC(=O)O[C@@H]1CC2C(C)(C)[C@H](O)CC[C@]2(C)C2CC[C@@]3(C)[C@H](c4ccoc4)OC(=O)C4OC43[C@@]21C (some centres not stated)
inactive: S. cerevisiae deletion strains, locus YJR066W, strain TOR1, hits give low values 1 | S. cerevisiae deletion strains, locus YJR075W, strain HOC1, hits give low values 1 | S. cerevisiae deletion strains, locus YKL009W, strain mrt4, hits give low values 0.963 | S. cerevisiae deletion strains, locus YKL068W, hits give low values 0.991 | S. cerevisiae deletion strains, locus YKL085W, strain MDH1 (second series), hits give low values 0.99 | S. cerevisiae deletion strains, locus YKL085W, strain MDH1, hits give low values 0.99 | S. cerevisiae deletion strains, locus YKL160W, strain elf1, hits give low values 0.989 | S. cerevisiae deletion strains, locus YKR001C, strain vps1, hits give low values 0.969 | S. cerevisiae deletion strains, locus YKR026C, strain gcn3, hits give low values 0.992 | S. cerevisiae deletion strains, locus YKR091W, strain srl3, hits give low values 1.01 | S. cerevisiae deletion strains, locus YLL001W, strain dnm1, hits give low values 1.03 | S. cerevisiae deletion strains, locus YLL026W, hits give low values 1.01 | S. cerevisiae deletion strains, locus YLL041C, strain sdh2, hits give low values 1.01 | S. cerevisiae deletion strains, locus YLR027C, strain aat2, hits give low values 1.01 | S. cerevisiae deletion strains, locus YLR039C, strain RIC1, hits give low values 1.01 | S. cerevisiae deletion strains, locus YLR058C, strain SHM2, hits give low values 1 | S. cerevisiae deletion strains, locus YLR102C, strain apc9, hits give low values 0.989 | S. cerevisiae deletion strains, locus YLR113W, strain HOG1, hits give low values 1.08 | S. cerevisiae deletion strains, locus YLR221C, strain rsa3, hits give low values 1.02 | S. cerevisiae deletion strains, locus YLR258W, strain gsy2, hits give low values 1.02 | S. cerevisiae deletion strains, locus YLR262C, strain YPT6 (second series), hits give low values 1 | S. cerevisiae deletion strains, locus YLR262C, strain YPT6, hits give low values 1.05 | S. cerevisiae deletion strains, locus YLR268W, strain sec22, hits give low values 0.984 | S. cerevisiae deletion strains, locus YLR320W, strain mms22, hits give low values 1.03 | S. cerevisiae deletion strains, locus YLR342W, strain FKS1 (second series), hits give low values 1.06 | S. cerevisiae deletion strains, locus YLR342W, strain FKS1, hits give low values 1.01 | S. cerevisiae deletion strains, locus YLR357W, strain rsc2, hits give low values 1.03 | S. cerevisiae deletion strains, locus YLR370C, strain arc18, hits give low values 1.01 | S. cerevisiae deletion strains, locus YLR371W, strain rom2, hits give low values 0.975 | S. cerevisiae deletion strains, locus YLR384C, strain iki3, hits give low values 1.02 | S. cerevisiae deletion strains, locus YLR418C, strain cdc73, hits give low values 0.984 | S. cerevisiae deletion strains, locus YML016C, strain PPZ1, hits give low values 0.982 | S. cerevisiae deletion strains, locus YML032C, strain rad52, hits give low values 0.975 | S. cerevisiae deletion strains, locus YML120C, strain ndi1, hits give low values 1.03 | S. cerevisiae deletion strains, locus YML124C, strain tub3, hits give low values 0.988 | S. cerevisiae deletion strains, locus YMR058W, strain fet3, hits give low values 1.03 | S. cerevisiae deletion strains, locus YMR078C, strain ctf18, hits give low values 0.972 | S. cerevisiae deletion strains, locus YMR125W, strain sto1, hits give low values 1 | S. cerevisiae deletion strains, locus YMR129W, hits give low values 1 | S. cerevisiae deletion strains, locus YMR205C, strain PFK2, hits give low values 1.04 | S. cerevisiae deletion strains, locus YMR223W, strain ubp8, hits give low values 0.995 | S. cerevisiae deletion strains, locus YMR231W, strain pep5, hits give low values 1.01 | S. cerevisiae deletion strains, locus YMR307W, strain GAS1, hits give low values 0.977 | S. cerevisiae deletion strains, locus YNL067W, strain RPL9B, hits give low values 1.02 | S. cerevisiae deletion strains, locus YNL071W, strain lat1, hits give low values 0.994 | S. cerevisiae deletion strains, locus YNL128W, strain TEP1, hits give low values 0.975 | S. cerevisiae deletion strains, locus YNL153C, strain GIM3, hits give low values 1.01 | S. cerevisiae deletion strains, locus YNL183C, strain NPR1, hits give low values 1.01 | S. cerevisiae deletion strains, locus YNL209W, strain ssb2, hits give low values 1.01 | S. cerevisiae deletion strains, locus YNL233W, strain BNI4, hits give low values 1.04 | S. cerevisiae deletion strains, locus YNL248C, strain rpa49, hits give low values 0.979 | S. cerevisiae deletion strains, locus YNL250W, strain rad50, hits give low values 1 | S. cerevisiae deletion strains, locus YNL271C, strain bni1, hits give low values 0.991 | S. cerevisiae deletion strains, locus YNL298W, strain CLA4, hits give low values 0.992 | S. cerevisiae deletion strains, locus YNL307C, strain MCK1, hits give low values 0.995 | S. cerevisiae deletion strains, locus YNL322C, strain KRE1 (second series), hits give low values 1.01 | S. cerevisiae deletion strains, locus YNL322C, strain KRE1, hits give low values 1.01 | S. cerevisiae deletion strains, locus YNR049C, strain mso1, hits give low values 1.01 | S. cerevisiae deletion strains, locus YNR052C, strain pop2, hits give low values 0.997 | S. cerevisiae deletion strains, locus YOL012C, strain htz1 1.17 | S. cerevisiae deletion strains, locus YOL147C, strain pex11, hits give low values 0.992 | S. cerevisiae deletion strains, locus YOR001W, strain rrp6, hits give low values 0.994 | S. cerevisiae deletion strains, locus YOR061W, strain CKA2, hits give low values 0.94 | S. cerevisiae deletion strains, locus YOR069W, strain VPS5, hits give low values 1 | S. cerevisiae deletion strains, locus YOR070C, strain gyp1, hits give low values 1.01 | S. cerevisiae deletion strains, locus YOR080W, strain dia2, hits give low values 1.01 | S. cerevisiae deletion strains, locus YOR083W, strain WHI5, hits give low values 0.979 | S. cerevisiae deletion strains, locus YOR106W, strain vam3, hits give low values 1 | S. cerevisiae deletion strains, locus YOR136W, strain idh2, hits give low values 0.998 | S. cerevisiae deletion strains, locus YOR144C, strain elg1, hits give low values 0.984 | S. cerevisiae deletion strains, locus YOR184W, strain ser1, hits give low values 0.975 | S. cerevisiae deletion strains, locus YOR231W, strain MKK1, hits give low values 1.09 | S. cerevisiae deletion strains, locus YOR265W, strain rbl2, hits give low values 1.01 | S. cerevisiae deletion strains, locus YOR270C, strain vph1, hits give low values 0.912 | S. cerevisiae deletion strains, locus YOR290C, strain snf2, hits give low values 0.985 | S. cerevisiae deletion strains, locus YOR316C, strain cot1, hits give low values 0.977 | S. cerevisiae deletion strains, locus YPL051W, strain arl3, hits give low values 1 | S. cerevisiae deletion strains, locus YPL078C, strain atp4, hits give low values 0.973 | S. cerevisiae deletion strains, locus YPL106C, strain sse1, hits give low values 1.03 | S. cerevisiae deletion strains, locus YPL240C, strain hsp82, hits give low values 1 | S. cerevisiae deletion strains, locus YPL256C, strain CLN2, hits give low values 1.08 | S. cerevisiae deletion strains, locus YPR119W, strain clb2, hits give low values 0.992 | S. cerevisiae deletion strains, locus YPR141C, strain kar3, hits give low values 0.962 | S. cerevisiae deletion strains, locus YPR163C, strain tif3, hits give low values 0.984 | S. cerevisiae deletion strains, locus YPR167C, strain met16, hits give low values 0.998 | S. cerevisiae deletion strains, strain wtn01, hits give low values 0.959 | S. cerevisiae strains, strain wild type, hits give low values 1
